An excerpt weighted towards active compounds, which were near 5.9% of everything screened.
TGFb inhibitor: qHTS for Inhibitors of TGF-b. HepG2 CAGA-GFP TGF-b/SMAD3 reporter, GFP fluorescence, 18 h; TGF-beta stimulated, 500 pg/mL final. Potency, µM (top dose mostly 46.1 µM), for inactives: at the top dose activity, negative = inhibition, hits mostly inhibitors. hit rate 1.2% among 410,000. AID 588855, 2011; note: % is set by controls: 0 for no effect and ±100 for the full control effect; nearly all actives have a fitted effect of over 65% in size
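HEPG2 CAGA-GFP cells (1000/well, DMEM with 1% FBS) were pre-incubated 2 h at 37 degrees C, given compound by pin tool, then stimulated with TGF-beta at 500 pg/mL final for 18 h before per-cell GFP fluorescence imaging.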
KB-V1 MDR tox: qHTS assay for MDR1-selective chemotherapeutics: Primary screen using the drug-selected MDR subline cells KB-V1; KB-V1 MDR cells viability, CellTiter-Glo, 72 h; Potency, µM (doses to about 46.1 µM), usual class: cytotoxic; hit rate 3.4% among 400,000; note: % is set by controls: 0 for no effect and ±100 for the full control effect; nearly all actives have a fitted effect of over 60% in size
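Cytotoxicity toward P-gp-expressing KB-V1 cells was determined as loss of CellTiter-Glo luminescence after 72 h at 37 degrees C. Compounds were tested in quantitative HTS format across a concentration range, with curves fitted to normalized data.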
ATXN2 expr inh: Primary qHTS for Inhibitors of ATXN expression. Potency, µM (series often up to 57 µM), inactives show at the top dose activity change, negative = inhibition, hits mostly inhibitors. HEK-293 ATXN2-luciferase reporter, luminescence, 24 h. hit rate 0.72% among 360,000; note: % is set by controls: 0 for no effect and ±100 for the full control effect; nearly all actives have a fitted effect of over 55% in size
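qHTS (up to 57 uM final) was run with 24 h compound exposure of reporter cells at 37 °C. Each well was multiplexed: SteadyGlo luminescence measured ATXN2-luciferase expression after a fluorogenic Gly-Phe-AFC viability readout (25 uM final).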
KB-3-1 cytotox: qHTS assay for MDR1-selective chemotherapeutics: Primary screen using the parental adenocarcinoma cell KB-3-1; KB-3-1 viability, CellTiter-Glo ATP luminescence, 72 h; Potency, µM (titrated, usually from 46.1 µM), hits mostly cytotoxic; hit rate 1.4% among 400,000; AID 1347075, 2019; note: % is set by controls: 0 for no effect and ±100 for the full control effect; nearly all actives have a fitted effect of over 60% in size
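Cells are dispensed, compounds pinned in, plates held at 37 °C for 72 h, then CellTiter-Glo is added and luminescence read after 10 minutes. Cell line: parental KB-3-1 in phenol-red-free DMEM, 10% FBS.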
HepG2 viability: qHTS for Inhibitors of TGF-b: Cytotox Counterscreen; Potency, µM (highest dose often 46.1 µM), for the others: at the top dose activity change, negative = cytotoxicity, actives largely listed as cytotoxic; hit rate 0.76% among 410,000; HepG2 CAGA-GFP viability, ATP luminescence, 18 h; AID 588856, 2011
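CellTiter-Glo luminescence gave cytotoxicity after 18 hours at 37 degrees C. The cells were HepG2 CAGA-GFP in 1% FBS DMEM, stimulated with 500 pg/mL TGF-beta after compound addition. %Activity was normalised to no-cell wells (complete cell-killing) and DMSO (no toxicity), and curves were fitted and classified.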
ATXN viability: Viability Counterscreen for Primary qHTS for Inhibitors of ATXN expression. AID 651635, 2014. hit rate 0.49% among 400,000. Potency, µM (titrated, usually from 56.7 µM), hits mostly cytotoxic. S2 cells (HEK-293 line with an ATXN2-luciferase reporter) viability, CellTiter-Fluor protease fluorescence, 24 h; note: nearly all actives have a fitted effect of over 40% in size
The depositor's hits bear a star; i = inactive; ? = inconclusive; · = not tested or not shown; [ ] = remark or other dose. Calls come from the whole dose curve; as a rule, active = well fitted curve in the direction sought with a large enough effect; inconclusive = small, poorly fitted or top-dose-only effect, or another doubt; inactive = no such curve, though single readings can be large; an effect the other way counts as inactive or inconclusive. Potency is the fitted concentration of half-maximal effect.

SMILES	TGFb inhibitor	KB-V1 MDR tox	ATXN2 expr inh	KB-3-1 cytotox	HepG2 viability	ATXN viability
COc1cccc(-c2cc(NC=O)c3ncc(-c4cccc(C(=O)N(C)C)c4)n3c2)c1	-27%	?	?	?	-19%	?
CCN(CC)S(=O)(=O)c1ccc(N2CCCC2)c(NS(=O)(=O)c2ccc(OC)cc2)c1	?	4.1µM*	0%	i	-12%	i
C[C@@H]1CCN(C(=O)[C@H](CCCN=C(N)N)NS(=O)(=O)c2cccc3c2NC[C@H](C)C3)[C@@H](C(=O)O)C1	·	·	8%	·	·	i
Nc1ccc2oc(-c3ccccc3Cl)cc(=O)c2c1O	?	?	81%	7.3µM*	-3%	i
O=C(Nc1ccc(Nc2ccccc2)cc1)c1ccc(Br)o1	?	13µM*	39%	?	-27%	i
CC1Sc2ccc(S(=O)(=O)N3CCC(C(=O)Nc4cccc(Cl)c4)CC3)cc2NC1=O (stereo not given)	?	i	?	15µM*	-30%	i
CC(=O)Nc1cn(-c2ccccc2)nc1-c1ccccc1	-2%	i	-19%[11.3 µM]	i	-9%	i
CC(=O)N1CCN(C(=O)CSc2ncnc3sc(C)c(C)c23)CC1	-15%	15µM*	12%	?	-6%	i
COc1ccc(C(=O)N2CCCC(c3nc(-c4ccc(OC)c(OC)c4)no3)C2)c(OC)c1 (stereo not given)	-20%	4.1µM*	1%	i	-76%	i
COc1cccc(Nc2ncnc3c2cnn3-c2cccc(C)c2)c1	-13%	21µM*	29%	i	-19%	i
Nc1cc([N+](=O)[O-])cc(N)c1N	-4%	i	·	i	1%	·
Cc1cccc(-n2c(SCC(=O)NCc3ccc4c(c3)OCO4)nc3ccccc3c2=O)c1	7%	i	-18%	i	-1%	?
CC1(C(=O)NS(=O)(=O)c2ccc(Br)cc2)CCN1C(=O)CCc1cccs1 (stereo not given)	6%	i	0%	i	-5%	i
CCC(=O)N1CCc2cc(Br)cc(S(=O)(=O)N3CCCC(C(=O)Nc4cc(C)ccc4OC)C3)c21 (stereo not given)	0%	i	-2%	i	-7%	i
Cc1ccccc1NC(=S)NCCc1c[nH]c2ccccc12	?	i	-33%	i	-16%	?
NNc1nc(-c2ccccc2)cc(-c2ccccc2O)n1	5%	5.2µM*	-37%	?	-24%	i
CC(C)c1ccc(NC(=O)C(NS(=O)(=O)c2ccc3c(c2)CCC(=O)N3)c2ccccc2)cc1 (stereo not given)	-22%	i	52%	i	-8%	?
O=C(c1ccc(Cl)c(Cl)c1)c1cc(-c2ccccn2)c(N2CCOCC2)s1	?	4.1µM*	-11%	i	4%	i
COc1ccc2cc(C(=O)C3CCCN(C(=O)/C=C/c4ccccn4)C3)ccc2c1 (stereo not given)	0%	?	-15%	i	13µM*	i
C=CCc1cc(Cl)ccc1OCCCNC(C)CC (stereo not given)	-29%	13µM*	-13%	?	-65%	i
Cc1cc[n+](CC[n+]2ccc(C)cc2)cc1	2%	i	5%	i	-1%	i
CCOC(=O)c1sc2ccccc2c1S(=O)(=O)N1CCN(c2cccc(C)c2C)CC1	-32%	i	8%	i	9%	i
Cc1cccc2sc(N(Cc3cccnc3)C(=O)Cc3ccccc3)nc12	13µM*	·	·	·	-21%	·
CCOc1cccc(C(=O)N(Cc2ccc(N(C)C)cc2)CC2CCCO2)c1 (stereo not given)	?	·	·	·	-2%	·
CCc1ccc(NC(=O)c2ccc(OC)c([N+](=O)[O-])c2)cc1	4%	15µM*	1%	i	-1%	?
SMILES	TGFb inhibitor	KB-V1 MDR tox	ATXN2 expr inh	KB-3-1 cytotox	HepG2 viability	ATXN viability
CCc1nc2cc(C(=O)N[C@H]3CCCCNC3=O)cc(NC(=O)c3ccccc3OC)c2n1C	·	·	·	·	·	i
CN(C)c1ccc(/C=C2\C(=O)/C(=C\c3ccc(N(C)C)cc3)c3ccccc32)cc1	5%	i	·	i	-11%	·
O=C(c1ccccn1)N(Cc1ccco1)C1(C(=O)NC2CCCCC2)CCCCC1	18%	9.2µM*	-13%	i	13%	i
COC(=O)N/N=C/c1ccc(-c2cc(Cl)ccc2Cl)o1	-28%	21µM*	-5%	?	-6%	i
CN(C)C(=O)CSc1nnc([C@H](Cc2c[nH]c3ccccc23)NC(=O)OC(C)(C)C)o1	0%	13µM*	0%	i	-6%	i
CSc1ccc(CCNC(=O)C2CCN(c3ncnc4c3nc3n4CCCCC3)CC2)cc1	-6%	·	·	·	-5%	·
CNC(=O)CSc1nnc(NC(=O)Nc2ccccc2)s1	-5%	·	·	·	4%	·
COc1cc(-c2cnc3c(NC=O)cc(-c4ccsc4)cn23)cc(OC)c1OC	-17%	1.3µM*	?	0.82µM*	-26%	?
COc1ccccc1C1CN(Cc2cccc(OCCO)c2)Cc2ccccc2O1 (stereo not given)	·	·	·	·	·	i
O=C(/C=C/c1ccc2c(c1)OCO2)Nc1cccnc1	-31%	i	·	8.2µM*	-65%	i
COc1ccc(-c2nnnn2-c2ccccc2OC)cc1	-8%	13µM*	-13%	?	10%	i
Cc1cccc(Nc2nc(N)c([N+](=O)[O-])c(NCc3ccco3)n2)c1	?	7.3µM*	-35%	?	-48%	?
COc1ccc(Nc2nc(C)nc(N)c2S(=O)(=O)c2ccccc2)cc1	1%	i	12%	i	0%	i
Cc1nc(C)c(CC(=O)N2CCOc3ccc(CN4CCOCC4)cc3C2)s1	·	·	·	·	·	i
Cc1ccc(OCC(=O)N2N=C(C(F)(F)F)CC2(O)C(C)(C)C)cc1C (stereo not given)	?	18µM*	?	i	-106%	?
